Measurements as given in PubChem BioAssay.
Unmarked numbers belong to inactive results.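 Rule for the calls: active = inhibition at or above 50% relative to wild type and mutant plate controls; inactive = inhibition below 50%.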

Assay: loss of swimming-algae plug formation – whole organism, Chlamydomonas reinhardtii, WT vs cilia-less mutant, absorbance, 96-well, primary screen (AID 463189);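 note: 0% = wild type cc124 cells in DMSO and 100% = ciliumless bld1 mutant cells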
Settings: Chlamydomonas reinhardtii gravitaxis, OD600 absorbance, 2 days; at 10 µM; active compounds read high

Row | SMILES | inhibition
1 | CC(C)(Sc1ccc(CCN(CCCCC2CCCCC2)C(=O)NC2CCCCC2)cc1)C(=O)O | -0.647%
2 | O=C(N[C@@H](Cc1ccccc1)C(=O)CCl)OCc1ccccc1 | 0.05%
3 | CN1C2CCC1CC(OC(=O)c1c[nH]c3ccccc13)C2 (stereo not drawn) | 11.2%
4 | N#CC(=C(\N)Sc1ccccc1N)/C(C#N)=C(/N)Sc1ccccc1N | 13.7%
5 | N[C@@H]1CONC1=O | 0.59%
6 | CC(=O)N[C@H](C(=O)O)C(C)(C)SN=O | 3.53%
7 | Cc1cc(O)c2c(c1)C(=O)c1cc(O)cc(O)c1C2=O | -10.7%
8 | COc1cc(C(O)CO)ccc1O (stereo not drawn) | 1.74%
9 | Nc1c2c(nc3ccccc13)CCCC2O (stereo not drawn) | 2%
10 | O=c1ccn([C@@H]2O[C@H](COP(=O)(O)OP(=O)(O)O)[C@@H](O)[C@H]2O)c(=O)[nH]1 | 13.9%
11 | NC(=O)CNCCC(c1ccccc1)c1ccccc1 | -2.16%
12 | N[C@@H](CCC(=O)N[C@H](CSN=O)C(=O)NCC(=O)O)C(=O)O | 3.12%
13 | Nc1nc(OCc2ccccc2)c2[nH]cnc2n1 | 0.83%
14 | CN(C)CCC=C1c2ccccc2C=Cc2ccccc21 | 12.9%
15 | N[C@H](C(=O)O)[C@H](O)C(=O)O | 0.558%
16 | NC(=O)c1ccccc1 | -2.55%
17 | O=Nc1ccc2oc(=O)ccc2c1 | -9.21%
18 | N#C/C(=C\c1ccc(O)c(O)c1)C(=O)Nc1ccccc1 | 5.13%
